MITF act: activators of MITF-driven TRPM1 promoter activity in SK-MEL-5 cells | AID 588334 | 300,000 tested, 0.75% active | SK-MEL-5 TRPM1-promoter luciferase, 24 h; % of positive control, neutral wells = 0 | activation, % at 12.5 µM;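 active means mean activation of at least 80% with every replicate also reaching 80%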;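 further: 0% = neutral control wells and 100% = parthenolide positive control wells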
PAX8 reporter: PAX8 transcriptional activity inhibition. RMG-I TPO-luciferase reporter, SteadyGlo, 24 h. inhibition, % at 12.6 µM. 360,000 tested, 1.2% active;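 active means mean replicate inhibition at least 60% with every replicate also reaching 60%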;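 further: luciferase light reporting Pax8 driven TPO promoter activity; plate controls were median of neutral control wells for no effect and mitoxantrone controls for full effect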
Wnt act: Wnt/beta-catenin pathway activation; Wnt/beta-catenin reporter cell assay, activator, plate reader; 300,000 tested, 1.2% active; activation, % at 9.35 µM; in the data active means activation above about 30%, passing the limit was not always enough;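 further: 0% = neutral control wells and 100% = positive control wells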
esBAF inh: blocks esBAF chromatin remodeling in mouse ES cells; Bmi1-luciferase knock-in reporter, 24 h; 100% = twice the neutral-well signal; reporter increase, % at 12.5 µM; 350,000 tested, 2% active; AID 602393; in the data active means activation above about 40%;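 further: 0% = median of the plate's neutral control wells and 100% = double that signal; a rise in the Bmi1 reporter signal indicates esBAF inhibition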
EWS-Fli block: inhibitors of EWS/Fli oncoprotein transcriptional activity | A673 NR0B1-luciferase reporter, viability-normalised | inhibition, % at 12.6 µM | 350,000 tested, 0.67% active;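 active means mean inhibition of at least 50% after viability correction, with every replicate also passing that limit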;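 further: firefly luciferase signal divided by Alamar Blue viability fluorescence both relative to DMSO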
TRPM1 prom inh: inhibitors of MITF-driven TRPM1 promoter in melanoma cells; SK-MEL-5 TRPM1 promoter luciferase, 24 h; inhibition, % at 12.5 µM; 330,000 tested, 0.83% active;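 active means mean inhibition across replicates of 60% or more, whatever share of single replicates reaches that level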
Active calls of the source: *; ? = inconclusive; nt = no result shown. Compounds with a hit are over-represented: about 4% of the library has one in this group of screens.

SMILES	MITF act	PAX8 reporter	Wnt act	esBAF inh	EWS-Fli block	TRPM1 prom inh
CC1=Nc2cc(C(=O)NCC3CCCO3)ccc2Sc2ccc(Br)cc21 (centres undefined)	-19.8	24.4	-15.5	-5.4	54.9*	20.7
O=c1c(-c2ccc3c(c2)OCCO3)coc2cc(OC3OC(CO)C(O)C(O)C3O)ccc12 (centres undefined)	93.8*	-99.2	41.5*	-3.8	-40.1	-87.4
CCCC(=O)Nc1ccc2c(c1)OC[C@H](C)N(C(=O)c1ccncc1)C[C@H](C)[C@@H](OC)CN(C)C2=O	nt	-7.5	nt	nt	-10.6	nt
C[C@H]1CN([C@@H](C)CO)C(=O)c2cccc(NC(=O)C3CCOCC3)c2O[C@@H]1CN(C)S(C)(=O)=O	nt	-3.0	nt	-4.9	-9.7	nt
COc1ccccc1NC(=O)N(C)C[C@H]1Oc2ncc(C#CCC(C)C)cc2C(=O)N([C@@H](C)CO)C[C@H]1C	nt	0.7	nt	-5.4	11.0	nt
O=C(Nc1ccc(F)cc1)NC1CCCCCCC1	105.2*	-171.0	12.4	59.1*	-122.5	-96.9
O=C(Nc1cccnc1)c1ccc([N+](=O)[O-])s1	-76.5	67.4*	-0.5	-0.4	35.0	75.1*
COc1ccc2c3c(n(C)c2c1)[C@H](CO)N(C(=O)Cc1ccccc1)CC31CN(C(C)=O)C1	nt	nt	nt	nt	6.2	nt
C[C@@H]1CN([C@@H](C)CO)S(=O)(=O)c2ccc(C#Cc3ccccc3F)cc2O[C@H]1CN(C)CC1CCOCC1	nt	94.1*	nt	-5.6	23.0	nt
CCCCn1c(=N)n(CC(=O)c2ccc(Br)s2)c2ccccc21	-89.5	71.5*	0.6	0.4	62.9*	89.8*
C[C@H](CO)N1C[C@H](C)[C@@H](CN(C)CC2CC2)Oc2ccc(NC(=O)Cn3cnnn3)cc2CC1=O	nt	nt	nt	0.5	0.5	nt
C[C@H](CO)N1C[C@H](C)[C@@H](CN(C)C(=O)c2ccc(F)cc2)Oc2ncc(-c3ccc(F)cc3)cc2C1=O	nt	nt	nt	-2.4	2.7	nt
COc1ccc(C2=NN(C(=O)c3cccs3)C(c3ccccc3O)C2)cc1 (centres undefined)	16.2	1.1	1.1	nt	-8.9	-12.8
CCn1c(C)nc2cc(C(=O)OC)ccc21	14.0	-52.6	8.6	nt	-25.6	-16.9
CSc1cccc(NC(=O)/C=C/c2ccccc2)c1	nt	nt	28.5	61.7*	nt	-67.3
COc1ccc(C(=O)O/N=C(\N)c2ccc(OC)c(OC)c2)cc1	101.7*	-84.4	26.3	25.9	-116.5	-92.6
O=C(c1cc(COc2c(F)cccc2F)on1)N1CCC(c2ccccc2Cl)C1 (centres undefined)	49.8	-119.3	-6.8	45.0*	-58.8	-44.4
Cn1cc([N+](=O)[O-])c(C(=O)Nc2nc(-c3ccc(Cl)cc3)cs2)n1	-82.9	nt	0.2	-47.3	nt	83.2*
O=C(Nc1ccc([N+](=O)[O-])cc1)C1CC1(c1ccccc1)c1ccccc1 (centres undefined)	-4.6	19.5	nt	nt	nt	2.9
O=C(Nc1ccccc1F)NC1CC1	15.2	-29.7	nt	?	-25.5	-13.4
O=C1COc2ccc(C(=O)COC(=O)c3ccccc3[N+](=O)[O-])cc2N1	21.0	-46.2	4.9	77.3*	-7.0	-21.3
O=C(c1ccc(Cl)cc1)N1CCc2ccccc21	nt	-16.8	0.6	13.9	-46.4	-30.3
C#CCOCCOCCOCCNc1nc(N2CCN(C(=O)CCCCCCCCCCNC(=O)[C@H]([C@@H](C)CC)n3cc(CCCCCN)nn3)CC2)nc(N2CCN(C(=O)CCCCCCCCCCNC(=O)[C@@H]([C@H](C)O)n3cc(C)nn3)CC2)n1	-97.6	nt	nt	-1.8	nt	98.6*
O=C(Nc1ccc2c(c1)CCC2)Nc1ccccc1Cl	68.0	-310.5	51.5*	78.5*	-107.9	-70.7
CCOC(=O)C1=CN(Cc2cccc(-c3cccnc3)c2)S(=O)(=O)N(C)C1C (centres undefined)	-3.3	101.0*	-1.2	4.1	-6.9	3.3
SMILES	MITF act	PAX8 reporter	Wnt act	esBAF inh	EWS-Fli block	TRPM1 prom inh
S=C(NCCSCc1ccc(Cl)cc1Cl)Nc1ccccc1	-4.4	nt	nt	-2.3	nt	3.2
CCOC(=O)N1CCN(C(=O)c2ccc3nc(C)sc3c2)CC1	-6.5	nt	nt	nt	nt	6.5
O=C(COc1ccccc1F)Nc1ccc2c(c1)CCC2	nt	-190.4	43.2*	18.2	-27.0	nt
CC(C)(C)n1ncc2c(=O)n(CC(=O)c3ccccc3)cnc21	96.4*	nt	nt	18.8	nt	-91.1
O=C(NC1=NCCS1)c1ccc(-c2ccc(Cl)cc2)o1	70.7	nt	nt	nt	nt	-69.0
Cn1nnnc1Sc1ncnc2scc(-c3cccc(S(C)(=O)=O)c3)c12	-77.1	105.8*	-8.7	-5.1	-17.2	77.9*
CCOc1ccc(C(=O)Nc2ccc(Cc3ccncc3)cc2)cc1Br	8.0	94.9*	-0.3	5.5	-0.9	-11.3
CC=Cc1ccc2n(c1=O)C[C@@H]1[C@@H](CO)[C@H](C(=O)N(C)C)N(C(=O)CC3CC3)[C@H]21 (mixture of isomers)	nt	-5.1	nt	2.5	-2.4	nt
COC(=O)c1sccc1-c1ccc(C(=O)Nc2ccccc2)o1	76.0	nt	nt	73.9*	nt	-72.5

High-throughput results (PubChem)
